# In PubChem BioAssay:
# Active and inactive are the calls of the source. Unless noted, no rule for the calls is given here.
# What was measured:
# [1] = system: Wnt5a (protein binding on small-molecule microarray); assay: small molecules binding Wnt5a protein – biophysical, small-molecule microarray, 635/667 nm fluorescence, primary screen (AID 1142); conditions: 635 nm fluorescence, higher = more signal;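 also: fluorescence read at 667 nm with signal to noise per printed feature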
# [2] = ATP-based viability of Huh7 replicon cells – cell-based, CellTiter-Glo luminescence, basal, 48 h, cytotoxicity control for HCV replication inhibitor project, primary screen (AID 1143); conditions: higher = more signal, called active from +8 up or from −8 down;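 also: Huh7 hepatoma cells carrying a hepatitis C replication reporter with no stimulus; test concentration not given here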
# [3] = Pseudomonas biofilm growth suppression – PAO1 strain, BacTiter-Glo luminescence, LB-PBS, primary screen (AID 1144); conditions: P. aeruginosa PAO1 biofilm, 12 h, higher = more signal
# [4] = basal CRE-LacZ reporter activity in PC12 – cell-based, unstimulated, primary screen (AID 1145); conditions: no forskolin, luminescence, 4.5 h, higher = more signal, called active from +8 up or from −8 down
# [5] = forskolin-driven CRE-LacZ activity in PC12 – cell-based, CRE-LacZ reporter, forskolin-stimulated, primary screen (AID 1146); conditions: luminescence, 4.5 h, higher = more signal, called active from +8 up or from −8 down;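 also: PC12 cells with 6xCRE LacZ reporter stimulated by forskolin 10 µM; beta-galactosidase reporter signal reflecting CREB driven transcription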
# [6] = biological target: Streptavidin (Streptomyces avidinii) (UniProt P22629); assay: compounds binding control protein streptavidin – biophysical, small-molecule microarray, 635/667 nm fluorescence, artefact control for SMM compound annotation, primary screen (AID 1147); conditions: higher = more signal;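 also: signal reflects streptavidin binding to arrayed compounds as a control protein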
# Sequence of Streptavidin (Streptomyces avidinii) (P22629 whole entry, looked up): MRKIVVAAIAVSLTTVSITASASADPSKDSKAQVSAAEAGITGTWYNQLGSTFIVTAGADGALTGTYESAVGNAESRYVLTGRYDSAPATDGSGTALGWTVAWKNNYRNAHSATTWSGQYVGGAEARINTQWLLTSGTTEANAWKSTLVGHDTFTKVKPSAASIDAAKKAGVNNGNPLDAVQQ
# [7] = probe aInhba binding on compound microarray – biochemical, small-molecule microarray, 635/667 nm fluorescence, primary screen (AID 1148); conditions: higher = more signal;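 also: score merges 667nm spot fluorescence with signal-to-noise for antibody binding to printed compounds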
# Torsin-1A (Homo sapiens) [8] = biological target: Torsin-1A (Homo sapiens) (UniProt O14656); assay: TOR1A wild-type binding on microarray – cell lysate, small-molecule microarray, lysate, 635/667 nm, primary screen (AID 1149); conditions: COS7 hTOR1A-WT lysate, 635 nm fluorescence, higher = more signal
# Sequence of Torsin-1A (Homo sapiens) (O14656 whole entry, looked up): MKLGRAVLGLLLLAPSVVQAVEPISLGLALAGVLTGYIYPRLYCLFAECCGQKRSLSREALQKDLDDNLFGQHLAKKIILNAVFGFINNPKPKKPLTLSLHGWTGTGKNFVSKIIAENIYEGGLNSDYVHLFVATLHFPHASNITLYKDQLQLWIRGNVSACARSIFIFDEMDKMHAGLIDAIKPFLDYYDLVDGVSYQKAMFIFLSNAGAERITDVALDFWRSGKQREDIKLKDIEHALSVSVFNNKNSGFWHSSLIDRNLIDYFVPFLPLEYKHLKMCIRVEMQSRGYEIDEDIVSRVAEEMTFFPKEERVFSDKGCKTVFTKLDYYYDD
# Torsin-1A (Homo sapiens) [9] = biological target: Torsin-1A (Homo sapiens) (UniProt O14656); assay: torsin A mutant lysate binding on microarrays – cell lysate, small-molecule microarray, COS7 lysate, 635/667 nm fluorescence, primary screen (AID 1150); conditions: COS7 hTOR1A mutant lysate, 635 nm fluorescence, higher = more signal;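 also: score pools 667 nm emission and signal to noise measuring lysate protein binding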
# [10] = system: Sonic hedgehog protein (Shh); assay: Sonic hedgehog microarray binding compounds – biochemical, small-molecule microarray, 635/667 nm fluorescence, primary screen (AID 1151); conditions: 635 nm fluorescence, higher = more signal;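 also: Shh protein binding to compounds spotted on small-molecule microarray slides; score combines spot fluorescence intensity with signal-to-noise across triplicate slides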
Structure (SMILES),composite z-score [1],z-score [2],z-score [3],z-score [4],z-score [5],composite z-score [6],composite z-score [7],composite z-score (Torsin-1A (Homo sapiens) [8]),composite z-score (Torsin-1A (Homo sapiens) [9]),composite z-score [10]
CC(C)(C)OC(=O)CC[C@@]1(C(N)=O)N=C(c2ccc(OCCCO)cc2)O[C@@H]1c1ccccc1CN=[N+]=[N-],1.07,-0.57 (inactive),0.938 (inactive),0.171 (inactive),0.638 (inactive),-0.0644,0.278,0.612,1.08,-0.425
C=C[C@@H](CO)NS(=O)(=O)c1ccc(Br)cc1,0.236,-2.14 (inactive),-1.74 (inactive),1.54 (inactive),-0.52 (inactive),-0.232,-0.154,-0.0176,-0.354,-0.317
COCCOC(=O)N1C(=O)[C@@]2(c3cc(C#CCC(C(=O)OC)C(=O)OC)ccc31)[C@H](C(N)=O)[C@H]1C(=O)O[C@H](c3ccccc3)[C@H](c3ccccc3)N1[C@@H]2c1ccccc1OCCO,-0.0211,-6.46 (inactive),-2.59 (inactive),-1.84 (inactive),-2.42 (inactive),1.09,-0.0259,0.0139,0.212,1.9
C=CC[C@H](O)c1ccc(O)c(F)c1,-0.863,-0.48 (inactive),-0.955 (inactive),-0.0392 (inactive),-0.535 (inactive),-1.39,-0.0429,-3.98,-1.66,-1.11
NCCCCCCNC(=O)[C@@H]1C[C@@H]2C(=O)NCC(=O)N2[C@@H]1c1cccc(OCCO)c1,0.729,-0.271 (inactive),-0.584 (inactive),0.0205 (inactive),-0.19 (inactive),1.03,-0.0624,1.56,2.08,1.31
COc1ccc([Si](C)(C)[C@@H]2[C@@H](CC(=O)N3CCC[C@H]3CO)O[C@]3(C(=O)N(Cc4cccc(N5C(=O)c6cccc7cccc5c67)c4)c4ccccc43)[C@H]2C)cc1,0.614,-5.86 (inactive),-0.334 (inactive),0.819 (inactive),-1.41 (inactive),0.609,-0.129,0.729,0.499,1.42
C=CCNC(=O)[C@H]1[C@@H]2C(=O)O[C@@H](c3ccccc3)[C@@H](c3ccccc3)N2[C@@H](c2ccc(O)cc2)[C@]12C(=O)Nc1ccccc12,-0.124,-0.792 (inactive),-0.683 (inactive),-0.195 (inactive),-0.0955 (inactive),-0.642,-0.128,0.64,0.778,0.279
Cc1ccc(S[C@]2(C(=O)NCc3ccccc3)CC(=O)N(Cc3ccccc3Cl)[C@@H]2c2ccc(CO)cc2)cc1,-0.132,-1.87 (inactive),-0.491 (inactive),-0.0512 (inactive),-0.226 (inactive),-0.744,0.298,0.163,0.0869,0.469
CC[C@@H](O[Si](C#C[Si](C(C)C)(C(C)C)C(C)C)(C(C)C)C(C)C)c1cn(Cc2cccc(Cl)c2)nn1,0.159,0.139 (inactive),-0.14 (inactive),-0.272 (inactive),-0.168 (inactive),0.424,-0.124,0.188,0.227,0.546
Cc1ccc(S[C@]2(C(=O)NC3CC3)CC(=O)N(C3Cc4ccccc4C3)[C@@H]2c2ccc(CO)cc2I)cc1,-0.547,-2.23 (inactive),0.714 (inactive),0.919 (inactive),2.86 (inactive),-0.441,0.0051,0.909,0.701,0.209
CCOC(=O)C[C@H]1[C@H](OC(=O)c2ccc(-c3ccccc3)cc2)[C@@H](NC(=O)C2CCCCC2)c2cc(OCCCO)ccc2N1C(=O)Cc1ccc(OC)cc1,-0.12,-0.137 (inactive),-0.105 (inactive),-0.155 (inactive),-0.185 (inactive),0.226,-0.0259,0.061,0.391,0.106
O=C1c2ccccc2[C@@]2(Cc3ccccc3N(CC(F)(F)F)C2=O)[C@H](c2ccc(CO)cc2)N1Cc1ccccc1,0.104,-4.1 (inactive),-0.692 (inactive),-0.258 (inactive),-0.616 (inactive),0.0298,-0.149,-0.118,-0.175,1.82
O=C(N1CCOCC1)[C@]1(CCS(=O)(=O)c2ccccc2)N=C(c2ccc(OCCCO)cc2)O[C@@H]1c1ccccc1,0.308,-2.3 (inactive),0.863 (inactive),1.1 (inactive),0.711 (inactive),0.947,0.212,0.46,0.77,-0.19
CN(C)CCCCNC(=O)[C@H]1C[C@H]2C(=O)N[C@@H](CCCCN(C)C)C(=O)N2[C@H]1c1ccc(O)cc1,0.215,-1.14 (inactive),-0.889 (inactive),-1.61 (inactive),-0.252 (inactive),0.165,-0.206,0.464,0.282,1.29
COc1cccc(C)c1NC(=O)O[C@H]1[C@H](OC(=O)Nc2ccc3c(c2)OCO3)[C@H](OC(=O)Nc2ccc3c(c2)OCO3)[C@@H](OC)O[C@@H]1CO,0.469,-2.59 (inactive),1.05 (inactive),0.558 (inactive),-1.04 (inactive),1.2,0.226,-0.148,0.533,2.02
CN1C(=O)C2CC=C(C3=CCO[C@@H]3[C@H]3CCCN3S(=O)(=O)c3ccccc3[N+](=O)[O-])CC2C1=O (stereo not given in full),0.0169,0.459 (inactive),0.0769 (inactive),-0.505 (inactive),1.14 (inactive),-0.102,0.0516,-0.23,-0.282,-0.151
CCOC(=O)C[C@H]1[C@H](OC(=O)Cc2ccc3c(c2)OCO3)[C@@H](NC(=O)CC(C)C)c2cc(OCCCO)ccc2N1C(=O)c1ccc2ccccc2n1,0.25,-3.23 (inactive),0.0536 (inactive),7.92 (inactive),0.812 (inactive),0.23,-0.0331,0.384,-0.147,0.458
COC(=O)[C@@]1(Cc2ccc(F)cc2)[C@H]2c3cc(C(=O)N(C)C)n(CCF)c3C[C@H]2CN1C(=O)c1ccccc1,0.101,-1.56 (inactive),-0.501 (inactive),-0.375 (inactive),0.25 (inactive),0.471,0.117,0.632,0.606,-0.447
Cc1c(NC(=O)/C(C#N)=C/C=C/c2ccc([N+](=O)[O-])cc2)c(=O)n(-c2ccccc2)n1C,0.388,-0.997 (inactive),1.12 (inactive),0.829 (inactive),0.732 (inactive),1.32,0.0301,0.321,0.468,0.569
CCCCCCCCCCC(O)C1C=CC2C(=O)N(C)C(=O)C2N1Nc1ccccc1 (stereo not given),-0.56,-0.776 (inactive),0.178 (inactive),0.819 (inactive),0.848 (inactive),-0.925,-0.474,-0.0378,0.213,-1.5
O=C1O[C@H](c2ccccc2)[C@H](c2ccccc2)N2[C@H]1[C@@H](C(=O)O)[C@]1(C(=O)Nc3ccc(C#CC4(O)CCCCCC4)cc31)[C@H]2c1ccccc1OCCO,0.455,-2.05 (inactive),1.27 (inactive),17.9 (active),21.5 (active),1.41,0.397,0.541,-0.462,0.721
O=C(CS)NCCCCCCNC(=O)[C@H]1C[C@H]2C(=O)NCC(=O)N2[C@H]1c1cccc(OCCO)c1,0.497,-2.15 (inactive),-0.525 (inactive),0.0084 (inactive),-0.963 (inactive),-0.127,-0.226,0.168,0.442,1.54
C=CCNC(=O)[C@@H]1[C@H]2C(=O)O[C@H](c3ccccc3)[C@H](c3ccccc3)N2[C@H](c2ccc(OCCO)cc2)[C@@]12C(=O)Nc1ccc(C#CCNC(N)=O)cc12,0.0977,0.414 (inactive),0.0575 (inactive),0.155 (inactive),0.0297 (inactive),0.987,-0.0195,0.564,0.19,0
N#Cc1ccc(NN2C(C(O)c3ccc(B(O)O)cc3)C=CC3CN(c4ccccc4)C(=O)C32)cc1 (stereo not given),-0.465,-0.0138 (inactive),-0.454 (inactive),-0.898 (inactive),-0.758 (inactive),0.287,-0.128,-0.0754,0.103,-0.944
C=C[C@H](OC)[C@@H](O)c1ccc(OC)c(O)c1,-0.444,0.97 (inactive),-1.34 (inactive),0.222 (inactive),-0.904 (inactive),-1.56,-0.29,-0.874,-0.695,-0.734
C=CCNC(=O)[C@H]1[C@@H]2C(=O)O[C@@H](c3ccccc3)[C@@H](c3ccccc3)N2[C@@H](c2ccc(O)cc2)[C@]12C(=O)Nc1ccc(C#CCC(C(=O)OC)C(=O)OC)cc12,-0.223,0.15 (inactive),0.278 (inactive),-0.471 (inactive),0.0988 (inactive),-0.419,-0.0762,0.685,0.449,0.414
C=C(C(=O)CC[C@H](OC(=O)c1ccccc1-c1ccccc1C(=O)O)c1ccc(OCCO)cc1)C(C)C,0.686,-0.723 (inactive),-1.22 (inactive),0.611 (inactive),1.09 (inactive),-0.0151,0.0497,1.87,1.5,0.7
CC1(C)OB(/C=C\CC(OC(=O)c2ccncc2)c2ccccc2)OC1(C)C (stereo not given),0.496,-0.635 (inactive),0.135 (inactive),3.3 (inactive),0.174 (inactive),-0.452,-0.383,0.432,-0.232,-0.476
